Records with an inconclusive call do not appear. Activity calls are given as the source filed them. Calls follow the shape of the dose curve; as a rule, active = well fitted activation curve with a large enough effect; inconclusive = small, poorly fitted or top-dose-only effect; inactive = flat fitted curve, though single readings scatter.
target: Pyruvate kinase PKM (Homo sapiens) (UniProt P14618); assay: Confirmation Concentration-Response Assay for Activators of Human Muscle isoform 2 Pyruvate Kinase: for Probe SAR; conditions: purified PKM2, ATP generation, Kinase-Glo luminescence; series mostly up to 57.5 µM; activity change, positive = activation: at the top concentration; also: nearly all actives have a fitted effect of over 60% in size; as to activity change, positive = activation: % of control where 0% means no effect
Sequence (P14618 whole entry, looked up, canonical isoform): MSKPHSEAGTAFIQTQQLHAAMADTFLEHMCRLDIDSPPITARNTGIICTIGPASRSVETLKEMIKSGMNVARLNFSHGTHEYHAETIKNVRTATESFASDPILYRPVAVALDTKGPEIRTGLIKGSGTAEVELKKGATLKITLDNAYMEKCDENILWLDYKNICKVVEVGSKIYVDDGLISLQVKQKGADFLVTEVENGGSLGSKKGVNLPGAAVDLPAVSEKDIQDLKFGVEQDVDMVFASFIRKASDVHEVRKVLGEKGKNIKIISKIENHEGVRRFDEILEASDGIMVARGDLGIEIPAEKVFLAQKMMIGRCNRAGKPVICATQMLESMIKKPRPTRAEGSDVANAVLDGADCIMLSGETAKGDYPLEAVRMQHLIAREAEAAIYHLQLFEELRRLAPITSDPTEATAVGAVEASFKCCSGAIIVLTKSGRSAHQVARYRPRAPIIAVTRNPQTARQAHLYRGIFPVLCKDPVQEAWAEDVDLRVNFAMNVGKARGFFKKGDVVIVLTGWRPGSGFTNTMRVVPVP
Source text: NIH Chemical Genomics Center [NCGC]
Matthew G. Vander Heiden, M.D., Ph.D. [Harvard Medical School, 77 Avenue Louis Pasteur, Boston, MA 02115]
Human pyruvate kinase muscle 2 (hPK-M2) enzyme was supplied as a highly purified (>95% pure) preparation from Harvard Medical School and assayed for its ability to generate ATP from ADP using phosphoenolpyruvate (PEP) as a substrate. ATP generation was detected in a coupled reaction by luciferase-mediated luminescence, an ATP-dependent process. […] The enzyme was assayed at an intermediate level of activity to screen for both inhibitors and activators.
NCGC Assay Protocol Summary:
Three uL of substrate mix (at r.t.) in assay buffer (50 mM Imidazole pH7.2, 50 mM KCl, 7 mM MgCl2, 0.01% Tween 20, 0.05% BSA) was dispensed into white solid bottom 1,536 well microtiter plates so that the final concentrations of substrates in the assay were 0.1 mM ADP and 0.5 mM PEP. 23 nL of compound were delivered by a pin tool and 1 uL of enzyme mix (final concentration of 0.1 nM) in assay buffer (4 degree Celsius) was added. Plates were incubated at room temperature for 1 hour. Two uL of detection mix (Kinase-Glo, Promega; at 4 degree Celsius protected from light) was added and luminescence read by a ViewLux (Perkin Elmer) at 1 second exposure/plate. Data were normalized to the uninhibited (column 3) and AC100 inhibition (no enzyme in column 2). To monitor activation, the first column contained a titration of the activator, NCGC00031955-03 (16-point 1:2 dilutions in duplicate starting at 57 uM) and the first 16 rows of column 4 contained 57 uM of NCGC00031955-03.
Potency is read from the fitted curve at half-maximal effect.

Row | Structure (SMILES) | activity change, positive = activation | Potency
1 | O=C1c2ccccc2C(=O)N1c1ccc(Cl)cc1 | 7.81% (inactive) | 
2 | Cc1ccc(NC(=O)c2ccc3c(c2)CCC(=O)N3)cc1C | 2.8% (inactive) | 
3 | O=S1(=O)N=C(Oc2ccccc2C(F)(F)F)c2ccccc21 | 7.62% (inactive) | 
4 | Nc1ccc(S(=O)(=O)N2CCCN(S(=O)(=O)c3ccc4c(c3)OCCO4)CC2)cc1 |  | 1030 nM (active)
5 | O=C(O)c1ccccc1OC1=NS(=O)(=O)c2ccccc21 | -3.15% (inactive) | 
6 | Cc1ccc(NS(=O)(=O)c2cc3c(cc2F)NC(=O)CC3)cc1C |  | 730 nM (active)
7 | COc1ccc(-c2nc3cccc(C)n3c2Nc2ccc(C)cc2)cc1 | 14.6% (inactive) | 
8 | Cc1ccc(NS(=O)(=O)c2ccc3c(c2)CC(=O)N3C)cc1C |  | 3660 nM (active)
9 | O=C1c2ccccc2C(=O)N1c1ncccc1O | 15.4% (inactive) | 
10 | Cc1ccc(Nc2c(-c3ccsc3)nc3c(C)cccn23)cc1 | 14.9% (inactive) | 
11 | Cc1ccc2nc(-c3ccc(C)o3)c(Nc3ccc(Cl)cc3)n2c1 | 27.1% (inactive) | 
12 | CCSC1=NS(=O)(=O)c2ccccc21 | 8.09% (inactive) | 
13 | Cc1c(Cl)cccc1NS(=O)(=O)c1cc2c(cc1F)NC(=O)CC2 |  | 3660 nM (active)
14 | COc1ccccc1NS(=O)(=O)c1ccc2c(c1)CCC(=O)N2 |  | 20600 nM (active)
15 | Cc1cc(NS(=O)(=O)c2ccc3c(c2)CCC(=O)N3)ccc1F |  | 461 nM (active)
16 | Cc1ccccc1N(C)C1=N[S+](=O)([O-])c2ccccc21 | 1.26% (inactive) | 
17 | O=S1(=O)N=C(Sc2cccc3cccnc23)c2ccccc21 | -20.5% (inactive) | 
18 | O=C1CCc2cc(S(=O)(=O)Nc3cccc(Cl)c3)ccc2N1 |  | 410 nM (active)
19 | O=C1CCc2cc(S(=O)(=O)Nc3ccccc3Cl)ccc2N1 |  | 18300 nM (active)
20 | O=C1CCc2cc(S(=O)(=O)Nc3ccc(-c4ccccc4)cc3)ccc2N1 | 20.6% (inactive) | 

Row | Structure (SMILES) | activity change, positive = activation | Potency
21 | Cc1cccc(OC2=NS(=O)(=O)c3ccccc32)c1 | 14.9% (inactive) | 
22 | Cc1ccc2nc(-c3ccc(C)o3)c(Nc3ccc4c(c3)OCO4)n2c1 | 29.7% (inactive) | 
23 | Cc1ccc2nc(-c3cccs3)c(Nc3ccccc3)n2c1 | 11.6% (inactive) | 
24 | O=S1(=O)N=C(Oc2ccccc2Br)c2ccccc21 | 2.94% (inactive) | 
25 | O=C1c2ccccc2C(=O)N1c1ccc2ccccc2n1 | 3.11% (inactive) | 
26 | Cc1ccc(NS(=O)(=O)c2ccc3c(c2)CCC(C)(C)O3)cc1C | 30% (inactive) | 
27 | O=C1CCc2cc(S(=O)(=O)Nc3ccc4ccccc4c3)ccc2N1 |  | 5170 nM (active)
28 | CNc1cccc(S(=O)(=O)N2CCN(S(=O)(=O)c3ccc4c(c3)OCCO4)CC2)c1 |  | 259 nM (active)
29 | O=C1c2ccccc2C(=O)N1Cc1ccccc1 | 1.32% (inactive) | 
30 | O=S1(=O)N=C(Oc2cccc3ccccc23)c2ccccc21 | -1.77% (inactive) | 
31 | Cc1ccc(C)c(NC2=NS(=O)(=O)c3ccccc32)c1 | 11.5% (inactive) | 
32 | Cc1ccc(NS(=O)(=O)c2cc3c(cc2Cl)NC(=O)CO3)cc1C |  | 410 nM (active)
33 | N#Cc1cccc(OC2=NS(=O)(=O)c3ccccc32)c1 | 6.14% (inactive) | 
34 | Cc1ccc(NS(=O)(=O)c2ccc3c(c2)CCC(=O)N3)cc1C |  | 651 nM (active)
35 | O=S1(=O)N=C(Oc2ccc3ccccc3c2)c2ccccc21 | 3.06% (inactive) | 
36 | O=S(=O)(Nc1ccc(O)c(NS(=O)(=O)c2ccccc2)c1)c1ccccc1 | 21.5% (inactive) | 
37 | O=C1c2ccccc2C(=O)N1c1cc(=O)c2ccccc2[nH]1 | -41.7% (inactive) | 
38 | O=S1(=O)N=C(Oc2cccc(Cl)c2)c2ccccc21 | 10.9% (inactive) | 
39 | O=C1CCc2cc(Cl)c(S(=O)(=O)Nc3ccc(Cl)c(Cl)c3)cc2N1 |  | 73 nM (active)
40 | Cc1cc(NS(=O)(=O)c2ccc3c(c2)CCC(=O)N3)ccc1Cl |  | 517 nM (active)
